Data reported in PubChem BioAssay AID1159580 (chemical genetic matrix, 2015).
Several values for one entry are separate records, joined by “and”; a condition that tells them apart may be missing. Identical values can stand only once. About 2,000 (36%) of roughly 5,500 compounds were called active. Another 18% or so got no clear call; they are omitted. Rule as the data show it: active = normalized growth mostly below about 0.91 (no sharp cut-off); inconclusive = no clear call, values can overlap the other calls; inactive = mostly above about 0.92. The list shows a part of the results.

Assay: chemical genetic growth profiling, strain panel (AID 1159580);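 also: tested at 20 µM; growth read once vehicle control cultures reached saturation at 30 °C; 1 = growth at the plate median or of vehicle wells; lower values mean less growth of the strain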
Details: S. cerevisiae deletion strains, growth OD

Measured: normalized growth

CC1=C(C(=O)O)N2C(=O)[C@@H](NC(=O)[C@H](N)C3=CCC=CC3)C2SC1 (some centres not stated)
inactive: locus YAL013W, strain DEP1, active compounds read low 1 | locus YAL021C, strain ccr4, active compounds read low 1.01 | locus YAL026C, strain drs2, active compounds read low 1.03 | locus YAL030W, strain snc1, active compounds read low 1.03 | locus YBL061C, strain skt5, active compounds read low 1.03 | locus YBR009C, strain hhf1, active compounds read low 1.02 | locus YBR021W, strain FUR4, active compounds read low 1.02 | locus YBR023C, strain chs3, active compounds read low 1.02 | locus YBR171W, strain sec66, active compounds read low 1.04 | locus YBR229C, strain ROT2, active compounds read low 0.953 | locus YBR231C, strain swc5, active compounds read low 1.04 | locus YBR279W, strain paf1, active compounds read low 1.01 | locus YCL011C, strain gbp2, active compounds read low 1.03 | locus YCL016C, strain dcc1, active compounds read low 1.02 | locus YCL029C, strain bik1, active compounds read low 0.998 | locus YCL061C, strain MRC1, active compounds read low 1.02 | locus YCL069W, strain vba3, active compounds read low 1.02 | locus YCR088W, strain abp1, active compounds read low 1.02 | locus YDL005C, strain med2, active compounds read low 1.03 | locus YDL035C, strain GPR1, active compounds read low 0.965 | locus YDL040C, strain nat1, active compounds read low 1.02 | locus YDL074C, strain BRE1, active compounds read low 0.987 | locus YDL101C, strain DUN1, active compounds read low 0.98 | locus YDL185W, strain tfp1, active compounds read low 0.977 | locus YDL192W, strain arf1, active compounds read low 0.989 | locus YDR001C, strain nth1, active compounds read low 1.01 | locus YDR069C, strain doa4, active compounds read low 1.02 | locus YDR101C, strain arx1, active compounds read low 0.988 | locus YDR137W, strain rgp1, active compounds read low 1.03 | locus YDR159W, strain sac3, active compounds read low 1.04 | locus YDR162C, strain NBP2, active compounds read low 0.951 | locus YDR195W, strain ref2 0.992 | locus YDR297W, strain sur2, active compounds read low 1.02 | locus YDR318W, strain mcm21, active compounds read low 1 | locus YDR334W, strain swr1, active compounds read low 1.01 | locus YDR335W, strain msn5, active compounds read low 1.02 | locus YDR388W, active compounds read low 0.99 | locus YDR392W, strain spt3, active compounds read low 1.03 | locus YDR502C, strain sam2, active compounds read low 1.02 | locus YEL003W, strain gim4, active compounds read low 1.02 | locus YEL037C, strain rad23, active compounds read low 1.02 | locus YEL061C, strain CIN8 (second series), active compounds read low 1.02 | locus YEL061C, strain CIN8, active compounds read low 0.995 | locus YER015W, strain faa2, active compounds read low 1 | locus YER016W, strain bim1, active compounds read low 1.02 | locus YER110C, active compounds read low 0.981 | locus YER111C, strain swi4, active compounds read low 1.03 | locus YER155C, strain BEM2 (second series), active compounds read low 1.03 | locus YER155C, strain BEM2, active compounds read low 0.998 | locus YER167W, strain BCK2, active compounds read low 0.989 | locus YFR010W, strain ubp6, active compounds read low 1.03 | locus YGL078C, strain dbp3, active compounds read low 0.993 | locus YGL086W, strain mad1, active compounds read low 0.933 | locus YGL167C, strain pmr1, active compounds read low 1.04 | locus YGL173C, strain kem1, active compounds read low 1.03 | locus YGL227W, strain vid30, active compounds read low 1.02 | locus YGL240W, strain doc1, active compounds read low 1.03 | locus YGL248W, strain PDE1, active compounds read low 1.01 | locus YGL253W, strain hxk2, active compounds read low 1.03 | locus YGR135W, strain pre9, active compounds read low 1.03 | locus YGR252W, strain gcn5, active compounds read low 1.05 | locus YHR013C, strain ard1, active compounds read low 1.05 | locus YHR027C, strain rpn1, active compounds read low 1.02 | locus YHR030C, strain SLT2, active compounds read low 0.994 and 0.964 | locus YHR079C, strain IRE1 (second series), active compounds read low 1 | locus YHR079C, strain IRE1, active compounds read low 0.956 | locus YHR094C, strain hxt1, active compounds read low 0.983 | locus YHR129C, strain ARP1, active compounds read low 0.988 | locus YHR142W, strain chs7, active compounds read low 1.04 | locus YHR200W, strain rpn10, active compounds read low 0.986 | locus YIL066C, strain RNR3, active compounds read low 0.971 | locus YIL073C, strain SPO22, active compounds read low 1.01 | locus YIL125W, strain kgd1, active compounds read low 0.99 | locus YIR030C, strain dcg1, active compounds read low 0.993 | locus YJL092W, strain hpr5, active compounds read low 1.02 | locus YJL095W, strain BCK1 (second series), active compounds read low 1.02 | locus YJL095W, strain BCK1, active compounds read low 1.02 and 0.989 | locus YJL115W, strain asf1, active compounds read low 1.03 | locus YJL129C, strain trk1, active compounds read low 1.03 | locus YJL134W, strain LCB3, active compounds read low 0.985 | locus YJL154C, strain vps35, active compounds read low 1.01 | locus YJL164C, strain tpk1, active compounds read low 1.02 | locus YJL166W, strain qcr8, active compounds read low 1.02 | locus YJL168C, strain set2, active compounds read low 0.994 | locus YJL187C, strain SWE1 (second series), active compounds read low 0.996 | locus YJL187C, strain SWE1, active compounds read low 1.03 | locus YJR043C, strain POL32, active compounds read low 0.961
